Reference: PubChem BioAssay AID602162 (NMMLSC, 2011)
The campaign covered roughly 360,000 compounds. About 690 (0.19%) were called active. Only a selection was taken, and actives are over-represented in it overall. Values without a mark were called inactive.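 How the source made its calls: active means fluorescence ratio to DMSO below 75%, the collection mean minus 3 SD; inconclusive means too few cells collected in the well; inactive means the rest.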

Target: ATP-binding cassette sub-family B member 6 (Homo sapiens) (UniProt Q9NP58)
Sequence (Q9NP58 whole entry, looked up): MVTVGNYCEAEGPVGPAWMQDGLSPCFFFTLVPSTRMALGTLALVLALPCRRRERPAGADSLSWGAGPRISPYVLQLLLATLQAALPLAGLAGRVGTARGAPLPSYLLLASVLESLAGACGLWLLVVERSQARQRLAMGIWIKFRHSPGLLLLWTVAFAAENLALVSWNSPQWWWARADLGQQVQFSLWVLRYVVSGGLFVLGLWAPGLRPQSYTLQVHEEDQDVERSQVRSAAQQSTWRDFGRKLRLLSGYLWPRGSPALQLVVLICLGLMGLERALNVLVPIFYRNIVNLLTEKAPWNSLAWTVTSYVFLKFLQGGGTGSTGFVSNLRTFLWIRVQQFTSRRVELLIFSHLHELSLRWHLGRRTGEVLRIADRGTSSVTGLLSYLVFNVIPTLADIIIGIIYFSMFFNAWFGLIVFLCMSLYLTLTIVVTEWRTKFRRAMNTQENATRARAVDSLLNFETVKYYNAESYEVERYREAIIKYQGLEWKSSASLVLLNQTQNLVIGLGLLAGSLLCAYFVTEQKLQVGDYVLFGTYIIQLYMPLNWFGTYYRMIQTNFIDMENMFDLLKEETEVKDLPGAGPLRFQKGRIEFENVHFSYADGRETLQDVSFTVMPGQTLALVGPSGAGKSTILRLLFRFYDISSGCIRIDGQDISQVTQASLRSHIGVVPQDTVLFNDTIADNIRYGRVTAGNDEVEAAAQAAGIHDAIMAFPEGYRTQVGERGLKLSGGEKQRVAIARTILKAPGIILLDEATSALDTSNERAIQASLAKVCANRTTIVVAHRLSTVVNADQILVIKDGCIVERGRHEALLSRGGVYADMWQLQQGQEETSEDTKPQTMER
Assay: ABCB6 transporter inhibitors, primary screen, K562-ABCB6 cells, flow cytometry, MLPCN library (AID 602162);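 further: signal is porphyrin accumulated inside mitochondria; 100% equals median channel fluorescence of DMSO control wells; lower ratio means ABCB6 inhibition with less porphyrin fluorescence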
Conditions: K562-ABCB6 porphyrin accumulation, 1 h, at 10 µM, hits give low values

| SMILES | fluorescence ratio to DMSO |
| --- | --- |
| COc1ccccc1N1CCN(C(=O)CCS(=O)(=O)c2ccc3c(c2)NC(=O)C(C)S3)CC1 (stereo unspecified) | 102% |
| Cc1nccn1-c1ccc(NC(=O)[C@H]2O[C@@H](n3ccc(=O)[nH]c3=O)[C@H](O)[C@@H]2O)cc1 | 99% |
| Nc1nc(SCc2cccc(Br)c2)n[nH]1 | 98% |
| O=C(Cn1cnc2ccccc2c1=O)NNC(=O)c1ccccc1F | 97% |
| O=S1(=O)CC(N2CCN(Cc3ccccc3F)CC2)CN1Cc1cn(Cc2cccc(C(F)(F)F)c2)nn1 (stereo unspecified) | 96% |
| Cc1ccc(SCC(=O)Nc2nncs2)cc1 | 99% |
| COc1ccc(OC)c(C(=O)NC(CC(N)=O)c2ccc(N3CCC(N4CCCCC4)CC3)c([N+](=O)[O-])c2)c1 (stereo unspecified) | 92% |
| COCCCNc1ccn2nc(-c3ccc(CC(C)C)cc3)cc2n1 | 100% |
| CCn1c(COc2ccccc2)nnc1SCC(=O)Nc1ccc2c(c1)OCCO2 | 73% (active) |
| O=C(c1ccc(Cl)cc1)c1cnc(Nc2ccccc2)s1 | 70% (active) |
| COCCNC(=O)C(OC(=O)c1cccs1)c1ccc(F)cc1 (stereo unspecified) | 100% |
| CCOC(=O)N1CCN(C(=O)CN(C2CCCCC2)S(C)(=O)=O)CC1 | 73% (active) |
| CCC1OC(C2CC2)CC2=C1C(=O)OC(C)(C)O2 (stereo unspecified) | 97% |
| Cc1c(C(=O)NC(=S)NCc2cccnc2)oc2ccccc12 | 99% |
| CCOc1ccc(NC(=O)CCC(=O)NNC(=O)NC2CCCCC2)cc1 | 98% |
| O=C1CCCC2=C1C(c1cccs1)CC(=O)N2c1ccc(F)cc1 (stereo unspecified) | 95% |
| COc1ccc(CCNC2=C(Cl)C(=O)N(Cc3ccccc3)C2=O)cc1OC | 73% (active) |
| COc1ccc(CCNc2nc(C)cc(C)n2)cc1OC | 95% |
| COCCNc1cc(-c2ccccc2)nc2cc(-c3cccc(F)c3)nn12 | 97% |
| O=C1NC2(CCCCCC2)C(=O)N1CCS(=O)(=O)Oc1ccccc1 | 96% |
| O=C(NCCS(=O)(=O)N1CCN(c2ccccc2)CC1)c1ccco1 | 98% |

| SMILES | fluorescence ratio to DMSO |
| --- | --- |
| CC1CCN(S(=O)(=O)c2nnc(NC(=O)COc3ccccc3F)s2)CC1 | 100% |
| O=C(NCc1ccco1)C(c1ccncc1)N(C(=O)Cn1nnc2ccccc21)c1ccccc1 (stereo unspecified) | 94% |
| COC(=O)c1ccc(C2NC(=O)NC(C)=C2C(=O)N(C)C)cc1 (stereo unspecified) | 117% |
| CCCNS(=O)(=O)c1ccc2c(c1)CCCN2C(C)=O | 75% |
| CCc1ccccc1OCC(=O)Nc1ccc(C)c(S(=O)(=O)N2CCCCCC2)c1 | 90% |
| COc1c(O)ccc2c1CN1CCc3cc4c(cc3C1C2)OCO4 (stereo unspecified) | 102% |
| OCCC1CN(Cc2cnc(-c3ccccc3)s2)CCN1CCc1ccccc1 (stereo unspecified) | 73% (active) |
| CC(C(=O)Nc1ccc(F)c(F)c1F)N1CCCCCC1 (stereo unspecified) | 74% (active) |
| CN(CC(=O)Nc1cccc(F)c1)C(=O)C1CSC2(C)CCC(=O)N12 (stereo unspecified) | 96% |
| Cc1cc(C)cc(NC(=O)NCc2ccccn2)c1 | 58% (active) |
| OCCC1CN(Cc2cccc(O)c2)CCN1CCc1ccccc1 (stereo unspecified) | 93% |
| COc1cc2c(cc1OC)C(c1cccc([N+](=O)[O-])c1)=NCC2 | 100% |
| Nc1nc(COC(=O)CCC(=O)c2ccc(Cl)cc2)nc(Nc2ccccc2)n1 | 94% |
| Cc1cccc(OCCNC(=O)CSc2ccc(C(F)(F)F)cc2[N+](=O)[O-])c1 | 98% |
| N#CCCN1CCN(S(=O)(=O)c2ccc(S(=O)(=O)NC3CCCCC3)cc2)CC1 | 96% |
| CC1CCN(C(NC(=O)c2ccco2)C(=O)c2ccccc2)CC1 (stereo unspecified) | 99% |
| O=C(Cc1ccc([N+](=O)[O-])cc1)NCCS(=O)(=O)N1CCN(c2ccccc2)CC1 | 107% |
| COc1cc(CN2CCCC(C(=O)c3ccc(SC)cc3)C2)cc(Cl)c1O (stereo unspecified) | 96% |
| CCCCC(O)C1=C[N+](=O)CC=C1 (stereo unspecified) | 92% |
| O=C(CC(c1ccccc1)c1cc(Cl)ccc1O)NCCN1CCOCC1 (stereo unspecified) | 91% |
| Cc1ccc(S(=O)(=O)N2CCC(Oc3ccc(-n4cnnn4)cc3)CC2)cc1 | 96% |

| SMILES | fluorescence ratio to DMSO |
| --- | --- |
| O=c1ccc2cc(S(=O)(=O)N3CCN(c4ccccc4)CC3)ccc2o1 | 98% |
| COc1ccc(CN2C(=O)CC(Cc3ccc(C)cc3)C2=O)cc1OC (stereo unspecified) | 97% |
| C=Cn1cc[n+](CC(=O)c2ccc(OC)c(OC)c2)c1 | 97% |
| O=C(CSc1nc2ncccc2[nH]1)Nc1ccc2c(c1)OCCO2 | 103% |
| Cc1cccc(CS(=O)(=O)c2ncc(Cl)c(C(=O)Nc3ccc(F)cc3)n2)c1 | 44% (active) |
| O=C(NC1CCCCC1)c1ccc2c(=O)n(CC3CCCO3)c(=O)[nH]c2c1 (stereo unspecified) | 97% |
| COc1ccc(CNC(=O)COC(=O)c2c(C)nn(-c3ccccc3)c2C)cc1OC | 98% |
| CCc1ccc(-c2cc(C(=O)NN3CCN(C)CC3)c3ccccc3n2)cc1 | 99% |
| CCOC(=O)[C@]12CCC=C1N(Cc1ccco1)C(=O)[C@H](CC(=O)NCc1cccc(C(F)(F)F)c1)C2 | 107% |
| CCOc1ccc(CCNC(=O)CN2C(=O)NC3(CCc4ccccc43)C2=O)cc1OCC (stereo unspecified) | 103% |
| CCCCn1nc(C(=O)N2CCc3ccccc32)c2ccccc2c1=O | 102% |
| O=C(CSc1nnc(-c2cccnc2)n1CCc1ccccc1)NCc1ccccc1 | 110% |
| CCOc1cc(/C=C2/N=C(c3ccc(C(C)(C)C)cc3)OC2=O)cc(Cl)c1OS(C)(=O)=O | 102% |
| O=C1CCCC2=C1C(c1cccs1)n1nc(SCc3ccccc3)nc1N2 (stereo unspecified) | 55% (active) |
| COC(=O)c1ccc2nc(C3CCCCC3)c(Cc3cccc(F)c3)n2c1 | 107% |
| COc1ccccc1C(=O)c1ccccc1C(=O)c1ccccc1 | 102% |
| O=C(COc1ccccc1)Nc1cc2c3c(c1)CC(=O)N3CCC2 | 102% |
| COC(=O)C(=Nc1ccccc1)/C(C(=O)C(=O)N(C)c1ccccc1)=C(\O)c1ccc(Cl)cc1 | 94% |
| Cc1ccc(CCNC(=O)c2ccc3nc4ccccc4c(=O)n3c2)cc1 | 100% |
